From PubChem BioAssay AID463173 (ICCB-Longwood Screening Facility, Harvard Medical School, 2010)
Among all 52,000 compounds or so, about 4,300 (8.3%) were called active. This excerpt belongs to a sample that is enriched for actives. A number with no mark means an inactive call. Cut-off read from the data, not from the text of the source: active = survival mostly below about 52% (no sharp cut-off); inactive = mostly above about 56%.

tested on: DeltatarO mutant; assay: S. aureus survival, RN4220 and DeltatarO strains – OD600, teichoic acid synthesis inhibitors, primary screen (AID 463173); conditions: S. aureus RN4220 wild type/DeltatarO growth, OD600, 18 h, stronger effect = lower value, screened at 18.75 µg/mL (by protocol)

SMILES | survival
COc1ccc(NC(=O)CN(c2cc(C)cc(C)c2)S(=O)(=O)c2c(C)noc2C)cc1Cl | 91%
CC(C(=O)NCc1ccco1)N1CCN(C)CC1 (stereo not drawn) | 95%
CC(C(=O)Nc1ccc(OC(F)(F)F)cc1)N1Cc2ccccc2C1=O (stereo not drawn) | 20% (active)
CCCCN(C)C(=O)CSc1c2c(nc3ccc(Cl)cc13)CCCC2 | -2% (active)
Cc1cc(C)c2c(=O)cc(C(=O)Nc3c(C)n(C)n(-c4ccccc4)c3=O)oc2c1 | 65%
CC(=O)Nc1ccccc1-c1nc2ccccc2n(C(C)C(=O)Nc2cccc(C)c2C)c1=O (stereo not drawn) | 100%
COc1ccc(CNC(=O)c2cnn(-c3ccccc3)c2-n2cccc2)cc1OC | 113%
CCCN(C(=O)CCc1nc(-c2ccc(C)cc2)no1)c1ccc(OCC)cc1 | -4% (active)
CCOCCc1nn2c(=O)cc(COC(=O)c3ccc(NC(=O)C(C)(C)C)cc3)nc2s1 | 83%
COC(=O)c1cccc(CN2C(=O)SC(Nc3ccc(Cl)cc3)C2=O)c1 (stereo not drawn) | 42%
COc1ccc(/C=C/C(=O)Nc2nc3n(n2)C(c2ccccc2)C=C(c2ccc(Cl)cc2)N3)cc1 (stereo not drawn) | 77%
Cc1ccc(NC(=O)C(C)Sc2n[nH]c(-c3ccccc3O)n2)cc1 (stereo not drawn) | 23% (active)
Cn1c(=O)c2c(nc(NCCCCO)n2Cc2ccccc2Cl)n(C)c1=O | 63%
CC(C)OCCCn1c(SCC(=O)c2ccccc2)nc2c(sc3ccccc32)c1=O | 88%
CCOC(=O)c1cccc(NC(=O)Nc2c(C)n(C)n(-c3ccccc3)c2=O)c1 | 94%
CCOc1ccc(S(=O)(=O)Nc2nc3ccccc3nc2Nc2ccc(OC)cc2)cc1 | 68%
Cc1cc(NC(=O)c2cccs2)cc(-c2nc3cc(Cl)ccc3o2)c1O | 79%
Cc1cc(Br)ccc1NC(=O)c1coc(=O)c2ccccc12 | 90%
Cc1ccc(-c2noc(-c3ccccc3NC(=O)C3CC(=O)N(c4cccc(C)c4)C3)n2)cc1 (stereo not drawn) | 66%
COC(=O)c1ccc(NS(=O)(=O)c2ccc3c(c2)n(C)c(=O)c(=O)n3C)cc1 | 79%
N#CSc1cnc(NC2CCCCC2)s1 | 1% (active)
COC(=O)c1ccccc1NC(=O)Cn1c(CCC(=O)O)ccc1-c1ccc(C)cc1 | 45% (active)

SMILES | survival
COc1cc(C2CC(=O)N(c3ccccc3)C3=C2C(=O)OC3)cc(OC)c1OC (stereo not drawn) | 72%
CCc1ccc(-n2nc3cc(C)c(NC(=O)c4cc(Cl)ccc4OC)cc3n2)cc1 | 86%
Cc1ccc(-n2nc3c(=O)n(C(C)C(=O)O)nc(C)c3c2C)cc1 (stereo not drawn) | 101%
Cc1ccccc1NC(=O)C(C)Sc1nnc(-c2ccccc2O)o1 (stereo not drawn) | 69%
O=C(c1ccco1)n1nc(-c2ccccc2)nc1NCc1ccc(Cl)cc1 | 91%
Cc1cc(F)ccc1NC1(c2ccccc2)C(=O)c2ccccc2C1=O | 79%
CCC1CN(C(=O)Nc2cccc3c2CCCC3)c2cc(C)ccc2O1 (stereo not drawn) | 49%
COc1ccc(NC(=O)c2ccco2)cc1NC(=O)c1ccc(C)c(C)c1 | 49% (active)
Cc1cccn2c(=O)cc(COc3ccc(NC(=O)COc4ccc(F)cc4)cc3)nc12 | 89%
O=C(Nc1ccc(F)cc1)c1oc2ccccc2c1NC(=O)C1CCCCC1 | 11% (active)
Cc1nn(S(=O)(=O)c2ccccc2)c(C)c1S(=O)(=O)N1CCC(C)CC1 | 72%
Cc1ccc(NC(=O)c2ccc(N(Cc3ccccc3)S(C)(=O)=O)cc2)cc1 | 64%
O=C1CCCCCN1Sc1ccccc1 | 48% (active)
O=C(CSc1nc(=O)[nH]c2c1CCC2)NCc1ccc(Cl)cc1 | 67%
CCn1cc2nc(SCc3ccc(C)cc3)n(CCc3ccccc3)c(=O)c2n1 | 78%
COc1ccc(Cl)cc1C(=O)Nc1ccc2nc(Nc3cccc(Cl)c3)cc(C)c2c1 | 93%
Sc1ccc2oc3ccc(S)cc3c2c1 | 93%
COc1ccc(C)cc1NC(=O)Cc1ccc(NC(=O)N2CCCCc3ccccc32)cc1 | 67%
NCCS(=O)(=O)N1CCCC1 | 88%
COc1ccccc1CNC(=O)Cn1ncc2c(=O)oc3ccc(C)cc3c21 | 78%
Cc1cccc(NC(=O)c2cc(S(=O)(=O)NCCc3ccccc3)ccc2F)c1C | 73%
